Test results as given in paper PMC11062922 (Nature Chemical Biology, 2023).

What was measured:
Set-up in all cases: species or system human, MV4-11 + K-562 + COLO205 + SK-N-BE2 + OVCAR-8
AMPK-alpha1 = settings: compound concentrations: 100 nM and 1000 nM (sheet 'Samples')
AMPK-alpha2 = settings: compound concentrations: 100 nM and 1000 nM (sheet 'Samples')
CIT = settings: compound concentrations: 100 nM and 1000 nM (sheet 'Samples')
CLK1 = settings: compound concentrations: 100 nM and 1000 nM (sheet 'Samples')
CLK2 = settings: compound concentrations: 100 nM and 1000 nM (sheet 'Samples')
CSNK2A1 = settings: read-out: Kinobeads Data; compound concentrations: 100 nM and 1000 nM (sheet 'Samples'); n = 1
CSNK2A2 = settings: read-out: Kinobeads Data; compound concentrations: 100 nM and 1000 nM (sheet 'Samples'); n = 1
DYRK1A = settings: compound concentrations: 100 nM and 1000 nM (sheet 'Samples')
DYRK1B = settings: compound concentrations: 100 nM and 1000 nM (sheet 'Samples')
EPHB1 = settings: compound concentrations: 100 nM and 1000 nM (sheet 'Samples')
LCK = settings: compound concentrations: 100 nM and 1000 nM (sheet 'Samples')
MEK5 = settings: compound concentrations: 100 nM and 1000 nM (sheet 'Samples')
MLK3 = settings: compound concentrations: 100 nM and 1000 nM (sheet 'Samples')
NEK2 = settings: compound concentrations: 100 nM and 1000 nM (sheet 'Samples')
NEK3 = settings: compound concentrations: 100 nM and 1000 nM (sheet 'Samples')
NEK9 = settings: compound concentrations: 100 nM and 1000 nM (sheet 'Samples')
SLK = settings: compound concentrations: 100 nM and 1000 nM (sheet 'Samples')
STK16 = settings: compound concentrations: 100 nM and 1000 nM (sheet 'Samples')
TBK1 = settings: compound concentrations: 100 nM and 1000 nM (sheet 'Samples')
[1] = test system: TYK2(JH2domain-pseudokinase); settings: compound concentrations: 100 nM and 1000 nM (sheet 'Samples')
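Further: kinobeads ε competition pulldown from cell lysate, compound preincubated 45 min at 4 °C, bound kinases quantified by LC–MS/MS relative to DMSO control.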

COc1cc(Nc2ncc3c(C)nc(-c4cc5ccccc5[nH]4)n3n2)cc(OC)c1OC [GW869516X]
56 nM: potency estimated from few doses (CSNK2A2)
78 nM: potency estimated from few doses (CSNK2A1)
no target: Kinobeads Data (AMPK-alpha1) | Kinobeads Data (AMPK-alpha2) | Kinobeads Data (CIT) | Kinobeads Data (CLK1) | Kinobeads Data (CLK2) | Kinobeads Data (DYRK1A) | Kinobeads Data (DYRK1B) | Kinobeads Data (EPHB1) | Kinobeads Data (LCK) | Kinobeads Data (MEK5) | Kinobeads Data (MLK3) | Kinobeads Data (NEK2) | Kinobeads Data (NEK3) | Kinobeads Data (NEK9) | Kinobeads Data (SLK) | Kinobeads Data (STK16) | Kinobeads Data (TBK1) | Kinobeads Data [1]
